Results filed as inconclusive are left out. Where a call stands in place of a potency, no number is given. Calls of active or inactive are those of the source. Calls come from the whole dose curve; as a rule, active = well fitted activation curve with a large enough effect in the repeat runs; inconclusive = weak or mixed curves; inactive = no such curve, though single readings can be large or run the other way.

The target of this assay is Nuclear receptor subfamily 1 group I member 3 (Homo sapiens) (UniProt Q14994). Nature of the assay: qHTS assay to identify small molecule agonists of the constitutive androstane receptor (CAR) signaling pathway (AID 1224839).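 Note: HepG2 cells stably carrying human CAR and a CYP2B6 luciferase reporter; nearly all actives have a fitted effect of over 15% in size.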 Conditions: HepG2 hCAR CYP2B6-luciferase, agonist mode, 24 h; series mostly up to 92.4 µM. The source says: National Center for Advancing Translational Sciences [NCATS] NIH Chemical Genomics Center [NCGC] U.S. Environmental Protection Agency [EPA] National Institutes of Environmental Health Sciences [NIEHS] National Toxicology Program [NTP] Assay overview: The constitutive androstane receptor (CAR) is a nuclear receptor which regulates multiple drug metabolizing enzymes (DMEs) and transporters. Activating CAR will generally increase the transcription and subsequent translation of CYP2B6 and CYP3A4. These two DMEs represent about 50% of the drug metabolizing potential in the body. […] Recently, there have also been studies performed indicating CARs role in energy metabolism and cancer therapy. Therefore, inducing CARs activity could have a potential effect on diabetes and cancer. Identifying environmental toxins and compounds which modulate CAR, through the use of the Tox21 10K compound collection, will be an important step in determining the toxicity and potential therapeutic effects these factors will have on the human body.
Sequence of Nuclear receptor subfamily 1 group I member 3 (Homo sapiens) (Q14994 whole entry, looked up): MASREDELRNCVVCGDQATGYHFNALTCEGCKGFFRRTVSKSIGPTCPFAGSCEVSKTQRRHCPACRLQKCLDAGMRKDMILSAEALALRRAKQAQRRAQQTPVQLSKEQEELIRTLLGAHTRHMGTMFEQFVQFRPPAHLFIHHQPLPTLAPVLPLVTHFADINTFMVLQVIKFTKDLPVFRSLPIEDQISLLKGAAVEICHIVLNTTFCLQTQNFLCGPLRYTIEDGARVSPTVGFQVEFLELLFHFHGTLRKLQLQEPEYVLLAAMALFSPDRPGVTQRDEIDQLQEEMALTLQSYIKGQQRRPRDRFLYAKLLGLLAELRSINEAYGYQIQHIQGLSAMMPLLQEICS
Assay Protocol Summary: A double-stable (hCAR and CYP2B6-2.2kb) transfected cell line, derived from human hepatoma (HepG2) cells, was utilized for the duration of the quantitative high-throughput screens. The HepG2-CYP2B6-hCAR cells suspended in DMEM culture medium supplemented with 10% FBS, 5 ug/mL blasticidin, 0.5 mg/mL geneticin, 100 U/mL penicillin and 100 ug/mL streptomycin were dispensed at 2500 cells/4 uL/well in 1536-well white solid bottom plates using a Multidrop Combi. After the assay plates were incubated at 37 C/5% CO2 for 4 hrs, 23 nL of compounds at 15 concentrations (from 5-48 columns) or positive control (from 1 to 4 columns) were transferred to the assay plates using a Pintool station. One uL of PK11195, was added using a Flying Reagent Dispenser to generate a final concentration of 0.75 uM PK11195 inside each well. After a 24 hr incubation period at 37 C/5% CO2, four uL of ONE-Glo reagent was added into the assay plates using a Flying Reagent Dispenser. After a 30 min incubation period at room temperature, the luminescence intensity in the assay plates was measured using a ViewLux plate reader.
A general note: qHTS replaces the single test concentration by a dilution series.
Consider `O=C1CCCCO1`, for which the Potency entry is “inactive”.

As for `O=[N+]([O-])c1c(Cl)cc(Cl)cc1Cl`, the Potency entry is “inactive”. Take `Cc1cccc(Cl)c1`: the Potency result was “inactive”. As for `COc1cc2c(cc1OC)CN(C(=O)[C@H](C)N[C@@H](CCc1ccccc1)C(=O)O)[C@H](C(=O)O)C2`, the Potency result was “inactive”. The result for `CSc1cnccn1` reads “inactive”; that for `C=C(C)c1cccc(C(C)(C)N=C=O)c1`, “inactive”. To `CCC[C@@H]1C[C@@H](C(=O)N[C@@H]([C@H]2O[C@H](SC)[C@H](O)[C@@H](O)[C@H]2O)[C@@H](C)O)N(C)C1` belongs “inactive”. To `O=C(Cl)c1ccccc1[N+](=O)[O-]` belongs “inactive”. On to `C=Cc1ccc(C(C)(C)C)cc1`, for which the Potency result is “inactive”.

As to `CCCCCc1cccc(=O)o1`, the Potency entry was “inactive”.

For the compound `CC(Oc1cc(Cl)ccc1Cl)C(=O)O` (stereo not given), the Potency entry is “inactive”. As for `CCN(CC)CCN`, the Potency entry is “inactive”.

Regarding `OC1OCCOC1O` (stereo not given), the Potency result is “inactive”. The result for `CCC(C)C(C)=O` (stereo not given) reads “inactive”; that for `Cn1c(=O)c2[nH]c(Br)nc2n(C)c1=O`, “inactive”.

As for `C=CCN1C[C@H](C(=O)N(CCCN(C)C)C(=O)NCC)C[C@@H]2c3cccc4[nH]cc(c34)C[C@H]21`, the Potency entry is “inactive”. To `Cc1cc(-c2ccccc2)nnc1NCCN1CCOCC1` belongs “inactive”. On to `COC(=O)c1cccc(Cl)c1`, for which the Potency entry was “inactive”. For the compound `OCC(O)CN1CCN(c2ccccc2)CC1` (stereo not given), the Potency entry is “inactive”.

Turning to `CCCCCCCCCCCCCBr`, the Potency entry was “inactive”.

`CC(C)(CO)C(O)C(=O)NCCCO` (stereo not given): the Potency entry was “inactive”. With `CC(C)C1OCCN1CCOC(=O)NCCCCCCNC(=O)OCCN1CCOC1C(C)C` (stereo not given), the Potency entry was “inactive”. On to `CC(=O)O[Si](C)(OC(C)=O)OC(C)=O`, for which the Potency entry is “inactive”. To `Cc1ccc(C)c([N+](=O)[O-])c1` belongs “inactive”; to `CC(=O)CCc1ccc(OC(C)=O)cc1`, “inactive”; to `CC(=O)CC(=O)OC(C)(C)C`, “inactive”. On to `CCNC(=O)NCc1cccc(Cl)c1`, for which the Potency result was “inactive”. To `CC(=O)CCC1=C(C)CCCC1(C)C` belongs “inactive”; to `O=C(O)CONC(=O)c1ccccc1`, “inactive”; to `O/N=C/C=N/O`, “inactive”. In the case of `CC/C(C)=N\O[Si](C)(O/N=C(\C)CC)O/N=C(\C)CC`, the Potency entry was “inactive”. To `O=C(CN1CCNCC1)NC1CCCCC1` belongs “inactive”; to `CC(=O)O[C@@H]1CC2CCC1(C)C2(C)C` (stereo not given in full), “inactive”. The result for `CC(C)OC(=O)CCC(=O)OC(C)C` reads “inactive”; that for `C[Si]1(C)O[Si](C)(C)O[Si](C)(C)O[Si](C)(C)O[Si](C)(C)O1`, “inactive”. To `O=C[O][Al]([O]C=O)[O]C=O` belongs “inactive”; to `CCO`, “inactive”. As for `CCCCCC(C)O` (stereo not given), the Potency result is “inactive”.

`CCCCOCC(C)O` (stereo not given): the Potency entry was “inactive”. The result for `CCc1occc(=O)c1O` reads “inactive”.

Source of the values: PubChem BioAssay (Tox21).
